Sampled rows, rich in hits. Any-hit rate of the full collection: about 4%.
Tau filament bind – binders of human tau filaments | actives 2% (n = 71,000) | Potency, µM (top dose mostly 57.1 µM), without a hit: at the highest dose activity change, negative = inhibition | recombinant tau filaments, thioflavin S fluorescence, 15 h; filaments grown with octadecylsulfate alongside compound;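 also: % is scaled to controls: 0 for no effect and ±100 for the full control effect; actives lower thioflavin S fluorescence by blocking filaments or displacing dye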
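Read-out: ThS fluorescence, 450 nm excitation/510 nm emission; lower signal marks blocked filament formation or displaced dye. Tau at 1 uM with 30 uM ODS, 10 uM ThS, 5 mM DTT, 100 mM NaCl, 10 mM HEPES pH 7.4; 15 h, 37 C.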
Bst PK mod – alters activity of Bacillus stearothermophilus pyruvate kinase | purified pyruvate kinase, luminescence ATP production; ribose 5-phosphate activator present at AC10 | Potency, µM | actives 1.2% (n = 51,000) | AID 361; in the data active = potency below about 11 µM; inconclusive = mostly about 12 µM to 25 µM;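 the screen sought inhibitors and activators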;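 also: scaled between full activation by ribose 5 phosphate and full inhibition by luteolin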
FLuc inh – inhibitors of firefly luciferase; actives 2.2% (n = 72,000); purified firefly luciferase, luminescence, 8 min; P08659; Potency, µM (titrated, usually from 57.1 µM), for inactives: top-dose activity change, negative = inhibition, hits mostly inhibitors; also: % is scaled to controls: 0 for no effect and ±100 for the full control effect; nearly all actives have a fitted effect of over 40% in size
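Luminescence read-out after 8 min at room temperature; enzyme reaction used luciferin plus 10 uM ATP (linear range) in imidazole buffer pH 7.2 with KCl, MgCl2, Tween 20 and BSA. Each sample was run as a titration.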
Caspase-7 inhib – blocks human caspase-7 allosterically or competitively | P55210 | recombinant caspase-7, Ac-DEVD-AFC fluorescence rate | Potency, µM (series often up to 57.5 µM), for the others: top-dose activity change, negative = inhibition, actives largely listed as inhibitors | actives 0.02% (n = 75,000); active = well fitted inhibition curve with a large enough effect in the main read-out, with a control signal flat, not every such curve was filed as active; inconclusive = small, poorly fitted or top-dose-only effect, or a change in a side signal; also: % of control where 0% means no effect
Casp1 inh – blocks human caspase-1 allosterically or competitively | P29466 | Caspase-1 enzyme, Ac-WEHD-AFC fluorogenic rate | Potency, µM (highest dose often 57.5 µM), for inactives: at the highest dose activity change, negative = inhibition, usual class: inhibitors | actives 0.03% (n = 75,000) | AID 900;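 also: plate controls were vehicle for no effect and no substrate for full effect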
Starred values were filed as active, the others as inactive; i = inactive; ? = inconclusive; . = no result given; ! = not confirmed by another sample; [ ] = dose if it differs, or a comment. Unless noted, calls follow the shape of the dose curve; as a rule, active = well fitted curve in the direction sought with a large enough effect; inconclusive = small, poorly fitted or top-dose-only effect, or another doubt; inactive = no such curve, though single readings can be large; an effect the other way counts as inactive or inconclusive. Potency is read from the fitted curve at half-maximal effect.

SMILES	Tau filament bind	Bst PK mod	FLuc inh	Caspase-7 inhib	Casp1 inh
Cc1cccc(CNc2ccnc(-c3ccccc3CN(C)C)n2)c1	-20%	.	1%[2.29 µM]	1%	2%
COc1ccccc1CNC(=O)c1ccc(CNc2c(N3CCCC3)c(=O)c2=O)cc1	24%	.	1%	-3%	1%
CCOc1ccc(NC(C)=O)cc1	7%	.	6%[25.5 µM]	3%	-8%
COc1ccc2nccc(SCC(=O)O)c2c1	-1%[11.4 µM]	.	0%[11.4 µM]	0%[11.5 µM]	-1%[11.5 µM]
O=C(COc1ccccc1Cl)NCc1ccncc1	6%	.	5%	-4%	-3%
CCCOc1ccc(C2c3c(oc4cc(C)c(C)cc4c3=O)C(=O)N2CCCN(C)C)cc1OCC (centres undefined)	-26%	.	2%	-3%	-3%
CCOC(=O)N/C(N)=N/c1nc2ccccc2s1	-2%[11.4 µM]	.	13µM*	2%	-3%
O=C(COc1ccc(Cl)cc1Cl)Nc1ccc(Cl)cn1	94%	.	1.3µM*	-2%	2%
O=C(Nc1ccncc1)c1cccc(F)c1	6%	.	1%	-1%	0%
CCNc1nc(N)c(C(=O)c2ccc(Cl)s2)s1	?	2.2*	?	-3%	-3%
COC(=O)c1ccc(-c2nc(-c3ccc(Br)o3)no2)cc1	-6%	.	-7%	-2%	-2%
Cc1ccc(N2C(=O)c3ccc(N)cc3C2=O)cc1	15%	.	16µM*	?	.
O=C(O)CNCCc1ccccc1	4%[11.4 µM]	.	1%[11.4 µM]	1%[11.5 µM]	2%[11.5 µM]
Cn1nnc(NC(=O)c2ccccc2F)n1	4%	.	-12%	-4%	-7%
CN(C)S(=O)(=O)c1ccc(N2CCN(S(=O)(=O)c3ccc(F)cc3)CC2)c(Cl)c1	1%	6.1*	2%	-10%	-4%
CCN(CC)C(=O)Cn1cnc2ccccc2c1=O	-9%	>57	0%	1%	0%
Cc1ccc2c(c1)-c1cc(C)nn1C(c1sccc1C)N2 (centres undefined)	11%	11*	?	-6%	-8%
Cc1cc(NC(=O)Nc2ccc3c(ccn3C)c2)sn1	16%	.	32µM*!	3%	3%
COc1ccc(S(=O)(=O)N2CCn3c2nc2ccccc23)cc1	0%	>57	0%	0%	0%
O=S(=O)(O)c1cc(O)c2c(N=Cc3ccccc3O)cc(S(=O)(=O)O)cc2c1	18%[11.4 µM]	.	-9%[11.4 µM]	-4%[11.5 µM]	-10%[11.5 µM]
CCCN1Cc2cccc(C(=O)Nc3ccc4c(c3)OCCO4)c2C1=O	41%	.	13µM*	-5%	-2%
CCN1CCN(Cc2ccccc2NC(=O)Nc2ccc(C)cc2)CC1	1%	>57	3%	-1%	1%
NCCC1([N+](=O)[O-])CCNCC1	-4%[11.4 µM]	.	3%[11.4 µM]	3%[11.5 µM]	-2%[11.5 µM]
CCOC(=O)[C@]1(C(NC(=O)OC)c2ccco2)CCCC1=O (some centres undefined)	.	.	.	2%[11.5 µM]	-4%[11.5 µM]
CCOc1ccc(C(=O)NCCn2cc(SCC(=O)Nc3cc(C)on3)c3ccccc32)cc1	46%	>57	16µM*	-2%	-2%
SMILES	Tau filament bind	Bst PK mod	FLuc inh	Caspase-7 inhib	Casp1 inh
O=C(CSCc1nc2ccccc2[nH]1)N1CCN(c2ccc(F)cc2)CC1	20µM*	>57	-1%	-13%	1%
COc1cccc(-c2nn3c(-c4cccc(C)c4)nnc3s2)c1	253%	.	-2%	-3%	-3%
O=C(O)c1cc(NS(=O)(=O)c2ccc3ccccc3c2)ccc1O	.	.	.	-1%	0%
CCCc1cc(C(N)=O)c(NC(=O)c2cc(C)on2)s1	32µM*	>57	-1%	-9%	-3%
COc1ccc(OCC2Cc3c(-c4ccccc4)nc4c(c3CO2)CN(CCOc2ccccc2)CC4)cc1 (centres undefined)	.	.	.	1%[11.5 µM]	-1%[11.5 µM]
Cc1c(C(=O)Nc2ccc(N3CCOCC3)cc2)oc2ccccc12	25µM*	?	2.5µM*	-2%	-4%
O=C(NC1=NCCS1)c1ccncc1	5%	>57	1%	-1%	-1%
COc1ccc(-c2nnc(N(C)C(=O)c3cccnc3)s2)cc1	4%	.	6.3µM*	1%	1%
COc1cccc2sc(N(C)c3ccccc3)nc12	4%	8.1*	7.9µM*	-3%	-1%
Cc1ccc(C23CC4CC(CC(NC(=O)N5CCN(C)CC5)(C4)C2)C3)cc1	16µM*	>57	-1%	1%	0%
COc1ccccc1Nc1ncnc2c1cnn2-c1cccc(C)c1	.	.	-10%[25.5 µM]	.	.
Cc1c(C(=O)OC2CCC(C)CC2)[nH]c2c1C(=O)CCC2 (centres undefined)	43%	.	16µM*	-3%	-5%
Nc1c(S(=O)(=O)O)cc(S(=O)(=O)O)c2ccc(N=Nc3ccccc3)c(O)c12	-1%[11.4 µM]	.	-7%[11.4 µM]	-2%[11.5 µM]	2%[11.5 µM]
O=C(Cn1cnc2ccccc2c1=O)c1ccc2c(c1)OCCO2	9%	.	13µM*	0%	-1%
C[C@]12C=CC(=O)C=C1CC[C@@H]1[C@H]3C[C@@H](O)[C@](O)(C(=O)CO)[C@]3(C)C[C@H](O)[C@]12F	6%	.	1%	.	.
C[C@H](NC(=O)[C@@H]1C[C@H]1[C@@H](NC(=O)OCc1ccccc1)c1ccccc1)c1ccccc1	i	.	.	-1%	-1%
CCCCNC(=O)C(c1ccc(OCC(=O)OC)c(C(=O)OC)c1)N(Cc1ccccn1)C(=O)CCCCCN1C(=O)NC(c2ccc(-c3ccccc3)cc2)C(C(=O)OCc2ccccc2)=C1C (centres undefined)	77%	.	.	-1%	-2%
O=C(Cn1c(-c2ccccc2)noc1=O)Nc1ccc(S(=O)(=O)N2CCOCC2)cc1	12%	>57	0%	-6%	0%
CC1N/C(=C\C(=O)c2ccccc2)N(O)C1(C)C (centres undefined)	15%	i	13µM*	-5%	-5%
CC(C)CO/N=C1/C[C@@H](O)[C@@H](O)[C@@H]2[C@@H]3C(=O)N(Cc4ccc5c(c4)OCO5)C(=O)[C@H]3CC[C@@H]12	.	.	-2%[11.4 µM]	-1%[11.5 µM]	-2%[11.5 µM]
CCn1ccc(C(=O)Oc2ccc(C(C)C)cc2)n1	-4%	i	13µM*	3%	3%
COC(=O)c1c(N)n(-c2cc(OC)cc(OC)c2)c2nc3ccccc3nc12	7.9µM*	>57	2%	?	.
CC(C)[C@H](N=Cc1ccccc1O)C(=O)O	-2%[11.4 µM]	.	1%[11.4 µM]	1%[11.5 µM]	1%[11.5 µM]
O=c1c2ccccc2cnn1-c1nc2ccccc2s1	4%	0.16*	0.16µM*	1%	-2%
C[C@H]1C2=C3C(CC[C@H]4C(OCc5ccc(F)cc5C(F)(F)F)OC[C@](C)([C@@H]34)N(C(=O)OC(C)(C)C)C2)C(CO)C1CO (some centres undefined)	55%	.	.	-7%	-1%
Cc1cc(-c2ccc(N=Nc3cc(S(=O)(=O)O)c4ccccc4c3N)c(C)c2)ccc1N=Nc1cc(S(=O)(=O)O)c2ccccc2c1N	0.02µM*	.	.	0%	-6%
COc1ccc(CC(=O)Nc2cc(C)on2)cc1	-4%	>57	-3%	-2%	0%
CCOc1ccc(OCc2cccc(C(=O)O)c2)cc1	7%	0.76*	0.79µM*	1%	-1%
COc1ccccc1N1CCN(CCn2c(=O)[nH]c3c([nH]c4ccccc43)c2=O)CC1	40µM*	.	1%	1%	2%

Screening results (PubChem BioAssay)
